Screening data from PubChem BioAssay.
Shown are actives, neighbours in structure and some others; about 28% of the full set was active somewhere.
CYP2C19 inh: blockers of cytochrome P450 2C19 activity – biochemical, luminescence, ADME assay, primary screen. P33261. CYP2C19 Supersomes, luciferin-H EGE luminescence, 30 min. inhibition, % at 5 µM. 96,000 compounds, 21% hits. AID 778, 2007;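 active means CYP2C19 inhibition above a set limit at 5 µM in the primary screen, cut at about 50% in these data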;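 further: plate controls were negative control wells for no effect and 2.5 mM tranylcypromine positive control for full effect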
CD11b adhes inh: inhibitors of CD11b/CD18 adhesion to fibrinogen, primary screen, K562 cells, luminescence; 93,000 compounds, 0.54% hits; inhibition, % at 10 µM; Integrin beta-2 (Homo sapiens) + Integrin alpha-M (Homo sapiens), P05107+P11215; ATPlite luminescence; Mn2+ added to activate the integrin;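 active means primary inhibition of 50% or more at 10 µM, then 40% or more on retest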
Target sequence (P05107 whole entry, looked up, other chains not shown): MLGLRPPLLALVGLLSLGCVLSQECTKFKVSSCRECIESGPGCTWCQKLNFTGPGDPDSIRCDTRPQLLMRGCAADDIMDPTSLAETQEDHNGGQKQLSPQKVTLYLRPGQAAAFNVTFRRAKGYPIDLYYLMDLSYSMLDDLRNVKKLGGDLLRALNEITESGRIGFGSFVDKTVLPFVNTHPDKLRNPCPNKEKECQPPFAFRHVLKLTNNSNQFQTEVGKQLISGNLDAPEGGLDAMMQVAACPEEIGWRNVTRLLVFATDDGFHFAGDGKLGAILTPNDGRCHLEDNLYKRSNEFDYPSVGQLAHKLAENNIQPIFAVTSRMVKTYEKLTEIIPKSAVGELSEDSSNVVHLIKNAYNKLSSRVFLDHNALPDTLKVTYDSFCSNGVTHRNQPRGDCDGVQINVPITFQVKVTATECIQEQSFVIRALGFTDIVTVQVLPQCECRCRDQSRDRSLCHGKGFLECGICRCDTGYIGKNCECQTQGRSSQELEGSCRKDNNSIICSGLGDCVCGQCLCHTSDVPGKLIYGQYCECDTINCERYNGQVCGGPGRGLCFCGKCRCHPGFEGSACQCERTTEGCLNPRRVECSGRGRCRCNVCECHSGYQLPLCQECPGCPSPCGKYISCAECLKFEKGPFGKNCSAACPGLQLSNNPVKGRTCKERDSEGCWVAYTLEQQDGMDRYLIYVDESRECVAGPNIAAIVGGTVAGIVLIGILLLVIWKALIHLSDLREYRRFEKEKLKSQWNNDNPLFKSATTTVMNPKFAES
CYP2C9 activ: human CYP2C9 activators, primary screen, biochemical, luminescence; recombinant CYP2C9, luciferin-H conversion; stronger effect = higher value; factor 1 = untreated enzyme, 0 = blocked; activation factor at 5 µM; 96,000 compounds, 1.4% hits;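 active means activation factor of 2 or more for CYP2C9 at a 5 µM dose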;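 further: 0 = sulfaphenazole-blocked wells and 1 = vehicle-only wells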
CYP2C9 inh: blockers of cytochrome P450 2C9 activity – biochemical, luminescence, ADME assay, primary screen; CYP2C9 Supersomes, luciferin-H conversion; inhibition, % at 5 µM; 96,000 compounds, 20% hits;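 active means blocking of liver enzyme CYP2C9 beyond about 50% at 5 µM, limit read from the data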
CD11b adhes enh: enhancers of CD11b/CD18 adhesion to fibrinogen, primary screen, K562 cells, luminescence. Integrin beta-2 (Homo sapiens) + Integrin alpha-M (Homo sapiens), P05107+P11215. ATPlite luminescence. activation, % at 10 µM. 93,000 compounds, 0.07% hits. AID 1499, 2009;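 active means 10 µM primary screen giving 50% or more activity, confirmed by 40% or more on retest at that dose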
CYP2C19 activ: human CYP2C19 activators, primary screen, biochemical, luminescence; activation factor at 5 µM; 96,000 tested, under 10 active; Cytochrome P450 2C19 (Homo sapiens), P33261; AID 1025, 2008; recombinant CYP2C19, luciferin-H EGE luminescence; stronger effect = higher value; 0 = fully inhibited enzyme, 1 = untreated enzyme;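 active means activation factor of at least 2 at 5 µM in the primary screen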;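 further: 0 = wells with 2.5 mM tranylcypromine and 1 = vehicle-only wells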
* hit, by the source's call; · = not tested or not shown.

SMILES | CYP2C19 inh | CD11b adhes inh | CYP2C9 activ | CYP2C9 inh | CD11b adhes enh | CYP2C19 activ
COCCN(CCOC)C(=O)c1cc2sc3ccccc3c2s1 | 34 | -4 | 2.8* | -179 | -3 | 0.7
CN(C)C(=O)COc1ccc2ccc(=O)oc2c1 | -4 | -12 | 1.2 | -16 | -3 | 1
CCOC(=O)/C(=N/Nc1ccc(Cl)cc1)S(=O)(=O)c1ccccc1 | 12 | 6 | 0.8 | 20 | 0 | 0.9
COC(=O)c1c(N)sc(C(=O)N2CCOCC2)c1C | 14 | -18 | 1.2 | -20 | 6 | 0.9
CCOC(=O)c1cccc(NC(=O)CCc2nc(-c3ccc(C)cc3)no2)c1 | 22 | 27 | 0.7 | 29 | -4 | 0.8
CSC1=N/C(=C\c2ccccc2F)C(=O)S1 | 63* | -4 | 1 | 4 | -2 | 0.4
COc1cccc(C2CC(=O)NC(SC)=C2C#N)c1 (stereo not drawn) | 64* | -2 | 0.4 | 62* | 1 | 0.4
O=c1c2ccccc2nnn1CSc1nnc(-c2cccc(S(=O)(=O)N3CCCCC3)c2)o1 | 75* | · | 0.2 | 81* | · | 0.3
Cc1ccccc1-c1nnc(SCC(=O)Nc2ccc3c(c2)OCCO3)n1N | 40 | -4 | 0.3 | 73* | -4 | 0.6
CCOC(=O)c1cc2n(c1/N=C/N(C)C)-c1ccccc1C2=O | 22 | -7 | 0.4 | 62* | 1 | 0.8
Cc1ccc(-c2nnc(Nc3ccc4c(c3)OCO4)c3ccccc23)cc1S(=O)(=O)NC(C)C | · | 9 | · | · | 31 | ·
CCOc1ccc(N(CC(=O)NCc2ccco2)S(=O)(=O)c2ccc(OC)c(OC)c2)cc1 | 98* | 1 | 0.4 | 62* | -5 | 0
N#Cc1ccc(OCC(=O)NCCc2ccccn2)cc1 | -7 | 22 | 1 | 4 | -2 | 1.1
Cc1cc(C)cc(N2C(=O)C3C4C=CC(C4)C3C2=O)c1 (stereo not drawn) | 63* | 5 | 1.1 | -6 | 0 | 0.4
O=C(CCl)Nc1cccc(-c2cnc3ccccc3n2)c1 | 80* | 10 | 1.3 | -31 | 0 | 0.2
Cc1ccc(Cl)cc1NC(=O)CC(O)(C(F)(F)F)C(F)(F)F | 75* | 98* | 0.6 | 37 | -10 | 0.3
O=C(c1cc([N+](=O)[O-])cc([N+](=O)[O-])c1)N1CCOCC1 | · | 1 | · | · | 2 | ·
COC(=O)c1ccc(OCC(O)CN(CC(C)C)CC(C)C)cc1 (stereo not drawn) | 74* | -7 | 0.3 | 71* | -1 | 0.3
COC(=O)c1oc2c(c1C)C1(CCC2)SCCS1 | 49 | · | 0.8 | 17 | · | 0.5
Cc1nc2ccc3[nH]snc3c2n1 | 1 | 6 | 0.8 | 16 | -4 | 1
O=C(CSc1nc2ccccc2o1)Nc1nncs1 | 33 | 6 | 0.4 | 55* | 1 | 0.7
N#CC1=C(N)C(C#N)(C#N)C2(C(=O)Nc3ccccc32)C2CCCC=C12 (stereo not drawn) | 35 | -3 | 0.4 | 55* | -4 | 0.6
O=C(c1c(Cl)nc2sccn12)N1CCN(c2cccc(Cl)c2)CC1 | 83* | 16 | 0.3 | 69* | 0 | 0.2
COc1ccc(C(N)=O)cc1N | -4 | -4 | 0.9 | 6 | -4 | 1
Cc1cc(NC(=O)CSc2nc3ccccc3c(=O)n2-c2ccccc2)no1 | 9 | -10 | 0.7 | 30 | 6 | 0.9
SMILES | CYP2C19 inh | CD11b adhes inh | CYP2C9 activ | CYP2C9 inh | CD11b adhes enh | CYP2C19 activ
O=S(=O)(Cc1ccccc1)N1CCC(c2nc(-c3cccs3)no2)CC1 | 41 | 0 | 0.3 | 68* | -6 | 0.6
O=C1CCCc2ccccc2N1Cc1cccc(Cl)c1 | 84* | · | 0.3 | 72* | · | 0.2
CC(C(=O)NCc1cccs1)N1C(=O)c2ccccc2C1=O (stereo not drawn) | 24 | -9 | 0.8 | 24 | -2 | 0.8
COC(=O)CNC(=O)CSc1nnc(C)c(=O)[nH]1 | · | 2 | · | · | 0 | ·
O=C(Nc1ccccc1)N1CCC(n2c(=O)[nH]c3ccccc32)CC1 | 28 | -6 | 0.3 | 72* | 5 | 0.7
CCOc1ccc2nc(SCC(=O)N(C)C)[nH]c2c1 | 19 | -8 | 0.9 | 14 | -1 | 0.8
Cc1cc(C)c(S(=O)(=O)c2ccccc2C)c(OCC(C)(C)C)n1 | 24 | · | 0.7 | 31 | · | 0.8
COC(=O)CNC(=O)CN1C(=O)N(c2ccc(Cl)cc2)C(N(O)C(=O)Nc2ccc(Cl)cc2)C1(C)C (stereo not drawn) | 33 | -2 | 0.8 | 21 | 1 | 0.7
O=C(O)C1CC=CCC1C(=O)NCCc1cccc(Cl)c1 (stereo not drawn) | 6 | -4 | 1.1 | -10 | 3 | 0.9
c1ccc(-c2noc(-c3cccc4ccccc34)n2)nc1 | 64* | 15 | 1 | 1 | -2 | 0.4
COC(=O)CN1C2(C#N)CCCCC2CC2CCCCC21C#N (stereo not drawn) | -16 | 12 | 1.2 | -20 | -1 | 1.2
COC(=O)c1sc2ccccc2c1-n1cccc1C(=O)C(=O)Nc1ccccc1 | 24 | · | 0 | 100* | · | 0.8
O=C(/C=C/c1ccc(Cl)cc1)N(Cc1ccccc1)C1CCS(=O)(=O)C1 (stereo not drawn) | · | 3 | · | · | -2 | ·
Cn1c(SCC(=O)NCc2ccco2)nc2ccccc2c1=O | 4 | 2 | 0.8 | 17 | -3 | 1
O=C(CC(SCc1ccco1)c1ccc(O)cc1)c1cccs1 (stereo not drawn) | 79* | 32 | 0 | 98* | -2 | 0.2
COc1ccc(/C=N/NC(=O)c2ccccc2Cl)cc1CSc1nc2ccccc2s1 | 51* | 12 | 0.2 | 82* | -6 | 0.5
COc1ccc(S(=O)(=O)N(C)CC(=O)Nc2ccccc2OC)cc1C | 93* | -6 | 1.3 | -29 | 1 | 0.1
CO/N=C/c1ccc(Sc2ccc(C)cc2)c([N+](=O)[O-])c1 | -2 | -7 | 0.9 | 10 | -1 | 1
CCOC(=O)C1=C(c2ccccc2)NC(SCC(=O)NC2CCCCC2)=C(C#N)C1c1ccco1 (stereo not drawn) | 30 | 3 | 0.4 | 61* | -2 | 0.7
COCCCn1c(SCc2cccc(C(F)(F)F)c2)nc2cc(OC)c(OC)cc2c1=N | 39 | · | 0.2 | 82* | · | 0.6
COc1ccc(-n2c(Cn3c(=O)sc4ccccc43)nnc2SCC(=O)N2CCCC2)cc1 | -4 | 9 | 0.7 | 28 | -2 | 1
O=C(COC(=O)c1ccc(CNS(=O)(=O)c2ccc(F)c(Cl)c2)cc1)NCC1CCCCC1 | · | -8 | · | · | -2 | ·
